M1 antag = antagonists of human M1 muscarinic receptor. 360,000 compounds, 1.3% hits. CHO-K1 hM1, Fluo-8 calcium fluorescence, ACh EC80 antagonist. AID 588852. inhibition, % at 3 µM. P11229;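 active means percent inhibition above its own plate's cutoff, namely the mean of that plate's compound wells plus 3 SD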;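 further: peak over basal fluorescence ratio during 140 s after agonist addition; 0% = ACh EC80 plus DMSO and 100% = DMSO alone without agonist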
Target sequence (P11229 whole entry, looked up): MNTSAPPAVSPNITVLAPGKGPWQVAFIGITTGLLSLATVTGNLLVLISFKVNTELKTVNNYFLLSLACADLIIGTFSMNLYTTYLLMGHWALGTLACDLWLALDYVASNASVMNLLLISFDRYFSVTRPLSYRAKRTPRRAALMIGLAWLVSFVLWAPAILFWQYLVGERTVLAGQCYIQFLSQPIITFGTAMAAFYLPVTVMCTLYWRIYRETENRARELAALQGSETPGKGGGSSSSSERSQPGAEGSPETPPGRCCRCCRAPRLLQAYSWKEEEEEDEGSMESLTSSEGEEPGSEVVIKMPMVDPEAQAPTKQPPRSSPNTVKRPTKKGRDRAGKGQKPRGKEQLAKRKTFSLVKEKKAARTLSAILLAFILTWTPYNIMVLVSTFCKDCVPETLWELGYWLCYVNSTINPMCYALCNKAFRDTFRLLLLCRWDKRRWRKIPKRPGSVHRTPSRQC
M1 ag parental = counter-screen for M1 agonists: effect in parental CHO-K1 cells. Fluo-8 calcium fluorescence; scaled to maximal ATP response, vehicle zero. activation, % at 3 µM. 360,000 compounds, 0.48% hits; in the data active means activation above about 15%;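 further: untransfected CHO-K1 host cells lacking M1 receptor as counterscreen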
M1 ag = human M1 muscarinic receptor agonism | 360,000 compounds, 0.33% hits | P11229 | activation, % at 3 µM | CHO-K1 hM1, Fluo-8 calcium fluorescence, agonist mode; 0% DMSO, 100% acetylcholine EC100;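 active means activation above the run's mean compound activation plus 3 SD, cut at about 16% in these data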;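 further: peak over basal fluorescence ratio within a 140 s kinetic read after compound addition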
CHO-K1 Ca PAM = nonselective activator or artifact in parental CHO-K1 calcium assay; 360,000 compounds, 0.02% hits; activation, % at 3 µM; ATP EC20, Fluo-8 calcium fluorescence; 0% at ATP EC20, 100% at ATP max; AID 602247;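 active means activation above the run cutoff, the mean activation of all test compounds plus 3 SD, cut at about 40% in these data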;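 further: peak over basal fluorescence ratio in a 140 s read after ATP addition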
M1 PAM = human CHRM1 positive allosteric modulation; 360,000 compounds, 0.088% hits; CHO-K1 hM1, Fluo-8 calcium fluorescence, ACh EC20; 0% = ACh EC20, 100% = maximal ACh; P11229; activation, % at 3 µM; in the data active means activation above about 19%, passing the limit was not always enough
CHO-K1 Ca antag = M1 antagonist counterscreen hit in parental CHO-K1 cells; ATP-induced calcium, Fluo-8 fluorescence; inhibition, % at 3 µM; 360,000 compounds, 0.6% hits;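 active means inhibition above a per-plate cutoff, the plate's mean sample inhibition plus 3 SD, cut at about 24% in these data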;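 further: 0% = DMSO plus EC80 ATP and 100% = DMSO alone without ATP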
* = called active by the depositor. A selection: hits, their analogues and other compounds. The true share with any hit is near 2.4%.

SMILES	M1 antag	M1 ag parental	M1 ag	CHO-K1 Ca PAM	M1 PAM	CHO-K1 Ca antag
CCN(C(=O)COC(=O)c1n[nH]c2ccccc12)c1ccccc1	0	0	2	-20	7	15
CC(=O)Oc1ccc(-c2ccc(C(=O)OCC(=O)N(C)CC(=O)Nc3ccccc3Cl)cc2)cc1	4	6	13	1	-2	9
COc1ccc(CNC(=O)c2cccc3c(-c4cccnc4)coc23)cc1OC	34*	15*	4	-8	-17	28*
COc1ccc(C(=O)C(C)[n+]2ccc(C)c3ccccc32)cc1[N+](=O)[O-] (stereo not drawn)	43*	2	-4	-9	-22	16
Cc1nc(SCC(=O)N2CCCC2=O)c2c(C)c(C)sc2n1	-14	0	-3	-7	10	16
C1=C(CCNc2ncnc3nc[nH]c23)CCCC1	28*	8	2	-9	-19	2
CCOc1ccc(CN2CCN(S(=O)(=O)c3ccc(NC(C)=O)cc3)CC2)cc1	-6	22*	-11	7	7	-7
Cc1ccc(Cn2nnc(C(=O)Nc3cccc(C)c3C)c2N)cc1	18	13	39*	3	-7	14
CCC(C)NC(=O)CSc1ccc(NC(C)=O)cc1 (stereo not drawn)	6	0	-4	5	4	6
COc1ccc(-c2coc3c(C(=O)Nc4cc(OC)c(OC)c(OC)c4)cccc23)c(C)c1	45*	2	-2	-2	-22	-5
CCNc1nc(NC(C)(C)C)nc(N2CCCCC2)n1	86*	5	-11	21	-28	-8
N=C1/C(=C\c2coc3ccc(O)cc3c2=O)C(=O)N=C2SC=CN12	21	33*	25*	-12	-12	15
CC(NCc1ccc(S(N)(=O)=O)cc1)C(=O)NCc1ccccc1 (stereo not drawn)	-10	0	-8	7	10	-8
CCCCNc1c(-c2ccc(OC)c(SC(C)CC)c2)nc2ccc(C)cn12 (stereo not drawn)	37*	3	-6	-17	-22	-2
Cc1cc(C)cc(NC(=O)c2cccc(C(=O)Nc3cc(C)cc(C)c3)n2)c1	-9	0	-2	5	3	3
CCN1CCN(CCC(=O)Nc2ccccc2C)CC1	-6	0	-1	6	4	-7
COc1ccc(NC(=O)C[C@H]2C(=O)N(c3ccccc3)C[C@@H]2CSC)cc1	-7	2	-3	23	4	-15
Cc1ccc(S(=O)c2ccc([N+](=O)[O-])c3nonc23)cc1 (stereo not drawn)	2	7	7	5	8	18
COc1ccc(C(O)(CCN2CCCCC2)C2CCCCC2)cc1 (stereo not drawn)	101*	0	-9	-4	-27	3
Cc1ccc(NC(=O)c2ccc(S(=O)(=O)N3CCCCC3)cc2)nc1	-5	1	-5	7	3	-10
O=C(OCC(=O)N1CCCCCC1)c1ccc(F)cc1F	-10	1	-2	18	11	-6
COc1ccc(/C=C(\C#N)C(=O)N2COCC2(C)C)cc1	1	1	-4	-12	0	-1
CCOC(=O)C1=CCN(S(=O)(=O)c2ccccc2C)C1c1ccc(Br)cc1 (stereo not drawn)	8	2	-1	14	-5	7
Cc1ccc2c(c1)C(=O)N1[C@H]3c4cc(C)ccc4OC[C@@H]3[C@H](c3ccccc3)[C@]1(C)C(=O)N2	48*	0	-5	-14	-25	14
CSc1ccc(CN2CCC(C)(Oc3ccccc3F)C2)cc1 (stereo not drawn)	14	0	-9	-2	-18	7
SMILES	M1 antag	M1 ag parental	M1 ag	CHO-K1 Ca PAM	M1 PAM	CHO-K1 Ca antag
O=C(Nc1ccccc1Cl)N1CCCN(c2nc(-c3ccccc3)ns2)CC1	38	13	0	-18	-21	23
CC(C)NC(=O)CSc1nc2ccccc2n1CC(=O)N(C(C)C)C(C)C	-7	-1	-2	2	12	7
COc1cc(S(=O)(=O)N2CCN(C)CC2)c(OC)cc1Cl	-2	0	-2	-7	12	24*
COc1cc(/C=C/C(=O)OCC(=O)NCc2ccco2)ccc1O	-8	1	-1	8	12	-11
CCOc1ccccc1NC(=O)C(OC(=O)c1cnc(C)cn1)c1ccccc1 (stereo not drawn)	-10	0	-3	46*	6	-12
O=C(Nc1ccc(S(=O)(=O)N2CCCC2)cc1)c1ccc(OCC2CCCO2)cc1 (stereo not drawn)	5	8	-7	11	-3	-11
NS(=O)(=O)c1ccc(N2CCN(C(=O)C3COc4ccccc4O3)CC2)nc1 (stereo not drawn)	-9	0	2	-27	6	13
CCOC(=O)C1CCN(S(=O)(=O)c2ccc(Cl)nc2)CC1	28*	1	-4	-8	-9	-5
Cc1nn(C)cc1CNC(=O)c1cc2n(n1)C(C(F)(F)F)CC(c1cccs1)N2 (stereo not drawn)	23*	3	-3	-14	-17	-5
O=C(Nc1ccn(CCCN2CCN(c3ncccn3)CC2)c(=O)n1)OCc1ccccc1	22*	0	-12	3	-19	3
O=C(NCC1CCN(Cc2cccc(Cl)c2)CC1)C1CCCN(c2ncnc3c2nc2n3CCCCC2)C1 (stereo not drawn)	75*	5	-5	6	-23	-12
CCCOc1ccc(-c2c(C(=O)N/N=C/c3ccc(C)cc3)nnn2-c2nonc2N)cc1	-14	1	-3	12	8	-3
CCc1nc2ccc(C(=O)Nc3cccc(OCC(=O)N(C)C)c3)cn2c1N(C)C(=O)c1ccncc1	-19	1	-2	10	9	-17
COc1cc(C=NO)nc(-c2ccccn2)c1	-22	1	-2	3	9	-15
COc1cccc(C(=O)OC(C)CN2CCCC2)c1 (stereo not drawn)	39*	0	-8	0	-20	-2
CCc1ccc(CN2CCC(n3nccc3NC(=O)c3ccccc3Cl)CC2)cc1	-16	9	28*	4	6	0
Cc1cnc(CNC(=O)c2csc([C@H]3C[C@H](O)[C@@H](CO)O3)n2)cn1	-13	0	1	-9	6	-6
CN(C)C(CNC(C(=O)Nc1ccc([N+](=O)[O-])cc1Br)c1ccccc1)c1ccccc1 (stereo not drawn)	6	0	-7	-6	-3	-4
